PubChem BioAssay
Unmarked numbers belong to inactive results. No rule for the calls is given here.

Molecular target: Pantothenate synthetase (Mycobacterium tuberculosis (strain ATCC 25618 / H37Rv)) (UniProt P9WIL5)
Assay: Coupled enzyme confirmation of inhibitors against recombinant Mtb PanC (AID 375);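 also: 0% = full reaction with vehicle and 100% = no enzyme background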
Conditions: coupled enzyme assay; at 10 µM, hits give high values

Pantothenate synthetase (Mycobacterium tuberculosis (strain ATCC 25618 / H37Rv)), sequence (P9WIL5 whole entry, looked up): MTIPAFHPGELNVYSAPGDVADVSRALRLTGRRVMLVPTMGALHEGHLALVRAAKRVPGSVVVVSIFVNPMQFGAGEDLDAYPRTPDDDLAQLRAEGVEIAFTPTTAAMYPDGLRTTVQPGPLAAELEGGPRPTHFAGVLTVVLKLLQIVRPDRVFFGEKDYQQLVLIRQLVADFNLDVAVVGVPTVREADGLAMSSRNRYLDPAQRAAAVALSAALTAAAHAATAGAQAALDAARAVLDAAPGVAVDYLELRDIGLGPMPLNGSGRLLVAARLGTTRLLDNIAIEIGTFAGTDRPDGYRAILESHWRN

SMILES: CC(NC(=O)Cc1cccs1)c1ccc2c(c1)OCO2 (stereo not given)
- inhibition: 0%

SMILES: Cc1nc2ccc(S(=O)(=O)NCC(=O)N3CCCCC3)cc2s1
- inhibition: 0%

SMILES: CCOC(=O)[C@H](CCc1ccccc1)N[C@@H](C)C(=O)N1CCC[C@H]1C(=O)O
- inhibition: 0%

SMILES: COc1cccc(C2C(C#N)=C(N)OC3=C2C(=O)CCC3)c1OC(=O)c1ccco1 (stereo not given)
- inhibition: 13%

SMILES: N#CC1=C(N)N(c2ccccc2)C2=C(C(=O)CCC2)C1c1cccs1 (stereo not given)
- inhibition: 0%

SMILES: O=C(Cn1cnc2ccccc2c1=O)NCCC(=O)N1CCN(Cc2ccccc2)CC1
- inhibition: 0%

SMILES: CC1CCc2cc(F)cc3c(O)c(C(=O)Nc4cnccn4)c(=O)n1c23 (stereo not given)
- inhibition: 0%

SMILES: Cn1c(=O)c(=O)n(C)c2cc(S(=O)(=O)CCC(=O)N3CCOCC3)ccc21
- inhibition: 0%

SMILES: CC(C)OC(=O)c1cc(NC(=O)C2C3CCC(O3)C2C(=O)O)cc(C(=O)OC(C)C)c1 (stereo not given)
- inhibition: 0%

SMILES: O=C(Nc1ccc(Cl)cc1C(=O)O)c1ccc2c(c1)C(=O)N(Cc1ccco1)C2=O
- inhibition: 0%

SMILES: CCOC(=O)c1[nH]c(C)c(C(=O)Nc2ccc(Cl)cc2)c1C
- inhibition: 0%

SMILES: Cc1ccc(O)c(C(CC(=O)N2CCCC2)c2ccccc2)c1 (stereo not given)
- inhibition: 0%

SMILES: Brc1ccc(-c2csc(/N=C/N3CCOCC3)n2)cc1
- inhibition: 3%

SMILES: COc1ccccc1OCC(O)COC(N)=O (stereo not given)
- inhibition: 6%

SMILES: N#CC(C(=O)c1ccco1)c1ccccn1 (stereo not given)
- inhibition: 3%

SMILES: Cc1ccc(C)c2[nH]c(=O)c(CCNC(=O)CC(C)(C)C)cc12
- inhibition: 4%

SMILES: COc1cccc(S(=O)(=O)Nc2ccc(C(=O)N3CCN(C(=O)c4ccco4)CC3)cc2)c1
- inhibition: 0%

SMILES: Cc1ccc(-n2ncc3c(N4CCN(c5ccccc5)CC4)ncnc32)c(C)c1
- inhibition: 0%

SMILES: O=c1c2[nH]c3cccc(Cl)c3c2ncn1CCN1CCCCC1
- inhibition: 6%

SMILES: Cc1oc2cc3c(C(=O)OCCN(C)C)c(C)oc3cc2c1C(=O)OCCN(C)C
- inhibition: 0%

SMILES: O=C(OCN1C(=O)c2ccccc2C1=O)C1CCCCC1
- inhibition: 1%

SMILES: CCCCOc1ccccc1NC(=O)c1ccco1
- inhibition: 0%

SMILES: CCC1=C(C(=O)OC)C(c2cc(OC)ccc2OC)C(C#N)=C(N)O1 (stereo not given)
- inhibition: 8%

SMILES: CCCc1cc(C(=O)Nc2ccccc2C(=O)OC)no1
- inhibition: 0%

SMILES: O=C(NCCOC(=O)C1COc2ccccc2O1)C1COc2ccccc2O1 (stereo not given)
- inhibition: 0%

SMILES: COc1nc(OC)nc(N2CCC(C(=O)NC3CCCCCC3)CC2)n1
- inhibition: 11%

SMILES: COc1ccc(C(=O)Nc2cccc(C)c2)cc1S(=O)(=O)N1CCOCC1
- inhibition: 1%

SMILES: COC(=O)c1ccc2c(c1)nc(C)n2CCO
- inhibition: 0%

SMILES: CCn1c(SCC(=O)Nc2cc(C)on2)nc2sc3c(c2c1=O)CCCC3
- inhibition: 0%

SMILES: Cc1cccn2c(=O)c3cc(C#N)c(=NC(=O)c4cccnc4)n(CC4CCCO4)c3nc12 (stereo not given)
- inhibition: 0%

SMILES: Cc1ccc2c(c1)c1c3n2CC(=C2C(=O)OC(C)(C)OC2=O)NC3CCC1 (stereo not given)
- inhibition: 6%

SMILES: COc1ccc(C2CC(=O)c3c(C)nc(N4CCN(c5ccccc5)CC4)nc3C2)cc1 (stereo not given)
- inhibition: 0%

SMILES: COc1cccc(CN2CCN(C(=O)CC(C)C)CC2)c1
- inhibition: 6%

SMILES: CCOc1cccc(/C(O)=C2/C(=O)C(=O)N(CCN3CCOCC3)C2c2cccnc2)c1 (stereo not given)
- inhibition: 0%

SMILES: CCOC(=O)CNC(=O)CSc1ncnc2c1cnn2Cc1ccccc1
- inhibition: 0%

SMILES: CCOC(=O)Cc1ccc(NS(=O)(=O)c2ccc(SC)cc2)cc1
- inhibition: 0%

SMILES: CCOc1ccc2nc(NC(=O)C(NS(=O)(=O)c3cccs3)C(C)C)sc2c1 (stereo not given)
- inhibition: 0%

SMILES: Cc1ccc(CN2C(=O)CCC2C(=O)NCCCN2CCC(C)CC2)cc1 (stereo not given)
- inhibition: 8%

SMILES: CCC(C(=O)O)n1c(C(F)(F)F)nc2ccccc21 (stereo not given)
- inhibition: 4%

SMILES: O=c1oc2c3c4c(cc2s1)CCCN4CCC3
- inhibition: 0%

SMILES: Cn1c2c(c(=O)n(C)c1=O)C(c1cccc(Br)c1)C1C(=O)c3ccccc3C1=N2 (stereo not given)
- inhibition: 9%

SMILES: CCOC(=O)C1CCCN(S(=O)(=O)c2cccs2)C1 (stereo not given)
- inhibition: 6%

SMILES: O=C1CCCC2=C1C1(CCCC1)N=C(Nc1nc3ccccc3s1)N2
- inhibition: 10%

SMILES: CCc1nc2sc3ccccc3c(=O)c2c(=O)n1Cc1ccco1
- inhibition: 0%

SMILES: O=C(NCCN1CCCCCC1)c1ccc(N2CCCC2=O)cc1
- inhibition: 1%

SMILES: CCOC(=O)C1C(=O)N(C(=O)c2ccc(OC)cc2)CC1c1ccccc1 (stereo not given)
- inhibition: 0%

SMILES: CC1(C)NC(=O)N(CNc2cc(Cl)ccc2Cl)C1=O
- inhibition: 0%

SMILES: Cc1cc2n(n1)C(c1ccccc1)Nc1ccccc1-2 (stereo not given)
- inhibition: 7%

SMILES: CC1(C)Cc2noc(N)c2C(C)(C)N1OC(=O)c1ccccc1
- inhibition: 0%

SMILES: CCOc1ccccc1NC(=O)NC1CCN(CC(=O)Nc2ccc3c(c2)OCCO3)CC1
- inhibition: 0%

SMILES: CC(=O)c1ccccc1Oc1nc(CN2CCOCC2)nc2scc(-c3cccs3)c12
- inhibition: 3%

SMILES: Cc1cc(NC(=O)C2=C(O)c3ccccc3S(=O)(=O)N2C)no1
- inhibition: 0%

SMILES: CCc1cc2c(NCCC(=O)O)ncnc2s1
- inhibition: 1%

SMILES: CC(=O)N1CCC2(CC1)CC(=O)c1cc(OCC(=O)NCc3ccc(C)cc3)ccc1O2
- inhibition: 3%

SMILES: CCOc1ccc(S(=O)(=O)N2CCN(c3ccc(C)cc3C)CC2)cc1
- inhibition: 0%

SMILES: CCOc1ccc2cc(C#N)c(SCC(=O)N3CCOCC3)nc2c1
- inhibition: 0%

SMILES: COc1cc2c(cc1NC(=O)CSc1nnc(Cc3cccs3)n1C)oc1ccccc12
- inhibition: 6%

SMILES: Cc1cc(C)nc(N2CCCC(C(=O)Nc3ccc4c(c3)OCO4)C2)n1 (stereo not given)
- inhibition: 0%

SMILES: O=C1CCC(=O)N1OCCCOc1ccc(Br)cc1Cl
- inhibition: 0%

SMILES: Cc1ccccc1CN1CCN(CC(=O)NCc2ccccc2)C1=O
- inhibition: 2%

SMILES: O=C(O)C1CC=CCC1C(=O)Nc1ccc(S(=O)(=O)N2CCCc3ccccc32)cc1 (stereo not given)
- inhibition: 0%

SMILES: CCOc1ccc(CSC(CC(=O)O)C(=O)O)cc1 (stereo not given)
- inhibition: 6%

SMILES: CCOc1cc(NC(=O)c2ccco2)c(OCC)cc1NC(=O)Cc1cccc(OC)c1
- inhibition: 8%

SMILES: O=C(COn1nnc2ccc(C(F)(F)F)cc21)Nc1nnc(-c2ccccc2)o1
- inhibition: 0%

SMILES: Cc1cc(Br)c(S(=O)(=O)n2nnc3ccccc32)cc1C
- inhibition: 2%

SMILES: Cc1ccc2c(c1)NC(=O)C(CC(=O)NC1CCCCC1C)O2 (stereo not given)
- inhibition: 11%

SMILES: O=C1CN(c2ccccc2F)C(=O)CN1c1ccccc1F
- inhibition: 0%

SMILES: C/C(=C\C(=O)c1ccc(F)cc1)Nc1ccc(N2CCOCC2)cc1
- inhibition: 0%

SMILES: CC(C)[C@H](NC(=O)NCc1ccc(Cl)cc1)C(=O)O
- inhibition: 0%

SMILES: CCN1CCN(c2ncc(C(=O)N3CCN(c4ccccc4OC)CC3)c3ccccc23)CC1
- inhibition: 3%

SMILES: Cc1cnc(C(=O)Nc2ccc(-n3cnnn3)cc2)cn1
- inhibition: 14%

SMILES: CC(C(=O)O)c1ccc(-c2ccccc2)c(F)c1 (stereo not given)
- inhibition: 0%

SMILES: Cc1ccccc1-c1nc(CN2CCC(C(=O)NCCCN3CCOCC3)CC2)c(C)o1
- inhibition: 5%

SMILES: COc1cc2[nH]c3c(=O)n(CCN(C(C)C)C(C)C)cnc3c2cc1OC
- inhibition: 10%

SMILES: COc1ccccc1N1CCN(C(=O)c2ccc(S(=O)(=O)N3CCCCCC3)cc2)CC1
- inhibition: 2%
